Screening data: PubChem, National Center for Advancing Translational Sciences (NCATS)
RORg inh – inhibitors of mouse ROR gamma transcriptional activity; P51450; Drosophila S2 Gal4-RORgamma UAS-luciferase reporter, 20 h; Potency, µM (doses to about 53.6 µM), without a hit: at the highest dose activity change, negative = inhibition, most hits filed as inhibitors; hit rate 5.4% among 310,000; AID 2551; further: nearly all actives have a fitted effect of over 60% in size
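ROR gamma transcriptional activity was tracked as Gal4-UAS luciferase output in stably transfected Drosophila Schneider cells, with compound added 1 hr before 700 uM copper sulfate induction and a 20 hr ambient-temperature incubation.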
VP16 counter – inhibits Gal4-VP16 luciferase reporter, ROR gamma counter-screen; Drosophila S2 Gal4-VP16 UAS-luciferase, luminescence, 20 h; Potency, µM (highest dose often 53.6 µM), without a hit: at the highest dose activity, negative = inhibition, usual class: inhibitors; hit rate 3.5% among 310,000;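 further: Gal4-VP16 expression switched on by copper sulfate through the metallothionein promoter; nearly all actives have a fitted effect of over 50% in size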
TDP1 block – TDP1 (human) enzyme inhibition. Q9NUW8. recombinant TDP1, AlphaScreen DNA substrate cleavage. Potency, µM (top dose mostly 130 µM), for inactives: top-dose activity change, negative = inhibition, actives largely listed as inhibitors. hit rate 0.28% among 350,000. AID 485290; further: nearly all actives have a fitted effect of over 40% in size
Target sequence (Q9NUW8 whole entry, looked up): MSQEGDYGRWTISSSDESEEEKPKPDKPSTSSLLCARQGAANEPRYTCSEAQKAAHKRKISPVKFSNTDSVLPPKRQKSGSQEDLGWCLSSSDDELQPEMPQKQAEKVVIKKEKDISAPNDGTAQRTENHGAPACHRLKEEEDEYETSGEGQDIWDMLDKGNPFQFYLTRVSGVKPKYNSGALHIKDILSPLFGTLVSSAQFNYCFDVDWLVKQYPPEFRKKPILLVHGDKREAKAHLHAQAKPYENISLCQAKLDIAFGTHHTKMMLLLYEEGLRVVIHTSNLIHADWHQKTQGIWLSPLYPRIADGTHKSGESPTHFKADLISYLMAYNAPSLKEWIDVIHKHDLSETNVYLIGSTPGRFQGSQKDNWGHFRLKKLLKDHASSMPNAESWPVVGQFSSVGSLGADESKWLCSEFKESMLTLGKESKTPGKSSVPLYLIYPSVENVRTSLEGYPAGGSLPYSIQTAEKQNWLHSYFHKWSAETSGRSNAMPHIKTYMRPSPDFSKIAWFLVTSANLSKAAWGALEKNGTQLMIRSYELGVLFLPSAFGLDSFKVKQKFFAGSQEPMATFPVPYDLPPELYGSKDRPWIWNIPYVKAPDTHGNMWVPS
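Here, a 5' biotin and 3' phosphotyrosine-FITC DNA oligonucleotide reports Tdp1 activity: intact substrate bridges AlphaScreen beads, while cleavage leaves a 3' phosphate and drops signal. All incubations at room temperature.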
TDP1 cell CPT – DT40-hTDP1 cell growth loss with CPT | chicken DT40 Tdp1-/-;hTDP1 cells + 20 nM CPT, ATP luminescence, 48 h | Potency, µM (top dose mostly 46.2 µM), for inactives: at the highest dose activity change, negative = growth inhibition, most hits filed as inhibitors | hit rate 12% among 420,000 | AID 686979; further: nearly all actives have a fitted effect of over 55% in size
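Chicken DT40 Tdp1-/- cells stably complemented with human TDP1 were seeded at 400 cells/well in medium containing 20 nM camptothecin, exposed to pin-transferred compounds, and grown at 37 °C for at least 48 hr. Viability was read as ATP luminescence.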
DT40 TDP1 no CPT – qHTS for Inhibitors of human tyrosyl-DNA phosphodiesterase 1 (TDP1): qHTS in cells in absence of CPT; Potency, µM (top dose mostly 46.2 µM), for inactives: at the top dose activity change, negative = growth inhibition, hits mostly inhibitors; hit rate 15% among 420,000; AID 686978, 2013; DT40 Tdp1-/- hTDP1 cells, no CPT, ATP luminescence, 48 h; further: nearly all actives have a fitted effect of over 55% in size
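Growth of hTDP1-complemented DT40 Tdp1-knockout cells is measured by ATP luminescence after at least 48 hr compound exposure at 37 °C, with DMSO substituting for the 20 nM CPT used in the parallel screen.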
Starred values were filed as active, the others as inactive; ? = inconclusive; . = no result given; [ ] = remark or other dose. Shown are actives, neighbours in structure and some others; about 19% of the full set was active somewhere. The call rests on the fitted dose curve; in most records, active means well fitted curve in the direction sought with a large enough effect; inconclusive means small, poorly fitted or top-dose-only effect, or another doubt; inactive means no such curve, though single readings can be large; an effect the other way counts as inactive or inconclusive. On the % scale 0 is the no-effect control and ±100 the full control effect; potency means the concentration at half of the fitted maximal effect.

SMILES	RORg inh	VP16 counter	TDP1 block	TDP1 cell CPT	DT40 TDP1 no CPT
O=C(NCc1ccc(Cl)cc1)c1cc(-c2cccs2)on1	19.3%	6.4%	-3.9%	-18.0%	-18.3%
CC1(C(=O)Nc2cccc(Oc3ccccc3)c2)CCN1Cc1cc2ccccc2o1 (stereo not given)	.	.	.	23.1µM*	?
CN1CCC(=O)N([C@H](CSc2ccc(Br)cc2)Cc2ccccc2)CC1	13.9%	-12.5%	3.5%	20.6µM*	?
CCC(C)C(NC(=O)C1CCC(C)CC1)C(=O)NC1CCN(Cc2ccccc2)CC1 (stereo not given)	-12.4%	0.6%	.	.	.
Cn1cc(C(=O)N/N=C/c2cccc(O)c2)ccc1=O	19.1%	4.0%	-2.5%	0.0%	-7.8%
Cc1noc(C)c1C(=O)N1CCC2(CC1)CCN(c1cccc(-c3ccccc3)c1)CC2	?	?	.	?	4.61µM*
CC(C)c1nc(=S)n(-c2ccccc2)[nH]1	5.62µM*	?	-7.8%	7.9%	3.4%
CCC(=O)N1CCN(c2ccc(NC(=O)c3ccco3)cc2Cl)CC1	.	.	3.6%	8.1%	-10.3%
Cc1ccc(OCC(=O)c2cc(C)c(C)cc2C)c([N+](=O)[O-])n1	11.2µM*	?	-5.0%	3.66µM*	8.2µM*
COc1cc2ccnc(Cc3cccc(OC)c3OC)c2cc1OC	?	?	0.0%	?	13µM*
COc1ccc(C(=O)OCCN2CCCCC2)cc1	5.1%	3.1%[10 µM]	2.6%	1.1%	-0.4%
C=CCN(C(=O)Nc1ccccc1)C1CC(=O)N(c2ccc(OC)cc2)C1=O (stereo not given)	-15.0%	6.8%	3.4%	-23.8%	-15.0%
CC(=O)/C(=N\Nc1ccccc1Cl)Sc1nnc(-c2ccccc2)n1-c1ccccc1	10µM*	?	7.9%	-25.7%	?
COc1ccc(C(=O)N2CCCC(C(=O)N3CCCCCC3)C2)cc1 (stereo not given)	15.0%	0.8%	-1.5%	-9.5%	-5.2%
COc1ccc2c(c1)C[C@]1(C)c3ccccc3C(=O)N(Cc3ccccc3)[C@H]21	.	.	.	16.4µM*	6.31µM*
Cc1cccc(CSc2cccc3cccnc23)c1	4.47µM*	7.94µM*	1.1%	4.11µM*	3.66µM*
NC(=O)C1(N2CCCCC2)CCN(Cc2ccc(Br)cc2)CC1	54.4%	-12.8%	6.0%	?	16.4µM*
CS(=O)(=O)c1ccc2nc(NC(=O)CC3CCCC3)sc2c1	?	-6.7%	5.1%	?	13µM*
O=C1N=C(N2CCOCC2)S/C1=C\c1ccncc1	-4.0%	7.7%	.	-11.5%	-15.7%
S=C(Nc1ccc2nsnc2c1)N1CCCC1	7.94µM*	11.2µM*	1.2%	1.1%	1.0%
CCOC(=O)C1=C(CC)Nc2ccccc2N=C1NC(=O)c1ccc(C)c(S(=O)(=O)N2CCOCC2)c1	.	.	-4.3%	16.4µM*	?
CCOC(=O)c1cccc(NC(=O)c2cnn(-c3ccccc3)c2-n2cccc2)c1	.	.	-2.5%	25.9µM*	20.6µM*
O=C(CCNC(=O)c1ccccc1Cl)Nc1cc(S(=O)(=O)N2CCOCC2)ccc1N1CCOCC1	15.6%	14.7%	5.0%	-1.2%	21.8%
COc1ccc(C2NC3=C(CCCC3)C(C#N)(C#N)C2(C#N)C#N)cc1 (stereo not given)	-84.8%	?	4.2%	.	.
COc1c(O)cc2c(c1O)C(=O)CC(c1ccccc1)O2 (stereo not given)	0.1%	-0.1%	1.3%	.	.
SMILES	RORg inh	VP16 counter	TDP1 block	TDP1 cell CPT	DT40 TDP1 no CPT
O=C(CSc1nnc2ccccn12)Nc1cccc(-c2nc3ccccc3s2)c1	-0.3%	-21.0%	-7.9%	-23.9%	-30.0%
CC1C(=O)Nc2ccccc2N1C(=O)c1ccccc1 (stereo not given)	6.6%	1.5%	5.1%	3.5%	5.1%
CCOC(=O)c1cnc2ccc(OCC)cc2c1NCCN1CCOCC1	11.7%	-1.8%	5.6%	?	20.6µM*
COc1ccc(-c2noc(CCC(=O)N3CCN(c4ccccc4C(F)(F)F)CC3)n2)cc1	.	.	-2.8%[56.1 µM]	19.0%	-26.6%
Cc1sc2ncn(CC(=O)N3CCN(c4ccccc4)CC3)c(=O)c2c1S(=O)(=O)N1CCN(c2ncccn2)CC1	.	.	0.0%	?	?
CCC(=O)/C=C1\Sc2ccc(OC)cc2N1CCO	-29.8%	7.3%	6.2%	-25.9%	-21.1%
O=C(NCC(c1ccco1)N1CCc2ccccc2C1)c1cccc(F)c1 (stereo not given)	.	.	.	-11.7%	-19.2%
COc1cc(/C=c2/sc3nc(-c4ccccc4)c(-c4ccccc4)n3c2=O)cc(OC)c1OC	-24.0%	-5.4%	4.1%	6.51µM*	10.3µM*
c1ccc2c(c1)OCC(CNCC1COc3ccccc3O1)O2 (stereo not given)	14.0%	18.1%	.	-8.5%	-0.1%
CN(C)S(=O)(=O)c1ccc(NC(=O)CN2CCCc3ccccc32)cc1	13.2%	24.0%	8.1%	-24.8%	-4.0%
COc1ccc(S(=O)(=O)N2CCCCCC2)cc1C(=O)OCC(=O)NCC(C)C	5.6%	-5.5%	1.1%	-16.4%	-0.4%
CCOc1ccc(OCCCC(=O)Nc2cc(S(=O)(=O)N3CCOCC3)ccc2N2CCOCC2)cc1	.	.	.	?	-22.5%
Cc1ccc(S(=O)(=O)Nc2cc(C)cn(Cc3ccc(F)cc3)c2=O)cc1	?	17.8µM*	.	25.9µM*	?
CCc1cccc(C)c1NS(=O)(=O)c1cc(-c2cc(C)no2)ccc1C	.	.	2.6%	?	?
COc1ccc(C(=O)Oc2c(Sc3ccccc3)c(C)nn2-c2ccccc2)c(OC)c1	.	.	8.8%	18.4µM*	?
CC(C)(C)NC(=O)C(c1ccncc1)N(C(=O)Cn1nnc(-c2ccc(F)cc2)n1)c1ccccc1F (stereo not given)	12.6µM*	-26.9%	2.8%	-11.4%	-27.9%
O=C(N/N=C/c1ccc(Cl)cc1Cl)c1n[nH]c2c1CCCC2	16.8%	2.0%	5.3%	2.91µM*	2.91µM*
N#Cc1nc(COc2ccc(Br)cc2)oc1N1CCCCCC1	?	7.4%	7.4%	14.6µM*	16.4µM*
CCCC(=O)Nc1ccc(-c2csc(NNC(C)=O)n2)cc1	7.5%	-1.0%	3.9%	?	-21.2%
C/C(=N\NC(=O)C1CC1)c1ccc(N2CCOCC2)cc1	1.2%	-3.2%	3.6%	3.5%	-1.4%
C=CCN(C)NC(=S)Nc1ccccc1	5.01µM*	10µM*	2.7%	9.5%	-12.6%
COc1cc(NC(=O)CSc2ncccc2C(=O)OC(C)C)cc(OC)c1	2.1%	-8.2%	7.8%	?	?
NS(=O)(=O)c1ccc(CCNC(=O)CN2CCN(c3cccc(Cl)c3)CC2)cc1	?	-13.8%	2.7%	18.4µM*	16.4µM*
